According to PubChem BioAssay (EPA / NIEHS):
Inconclusive results are not listed. Active and inactive are the calls of the source. The calls were made as follows: active = hit-call score of the fitted dose curve at least 0.9, where 1 is the maximum; inconclusive = response in the unintended direction; inactive = score below 0.9.

Tests used:
[1] = target: human Peroxisome Proliferator-activated Receptor alpha (PPARa), PPARA (gene 5465) (UniProt Q07869); assay: ATG_PPARa_TRANS: Attagene TRANS-FACTORIAL HepG2 Assay for human Peroxisome Proliferator-activated Receptor alpha (PPARa) (AID 2283001)
Sequence of human Peroxisome Proliferator-activated Receptor alpha (PPARa), PPARA (gene 5465) (Q07869 whole entry, looked up, the tested form may be a part): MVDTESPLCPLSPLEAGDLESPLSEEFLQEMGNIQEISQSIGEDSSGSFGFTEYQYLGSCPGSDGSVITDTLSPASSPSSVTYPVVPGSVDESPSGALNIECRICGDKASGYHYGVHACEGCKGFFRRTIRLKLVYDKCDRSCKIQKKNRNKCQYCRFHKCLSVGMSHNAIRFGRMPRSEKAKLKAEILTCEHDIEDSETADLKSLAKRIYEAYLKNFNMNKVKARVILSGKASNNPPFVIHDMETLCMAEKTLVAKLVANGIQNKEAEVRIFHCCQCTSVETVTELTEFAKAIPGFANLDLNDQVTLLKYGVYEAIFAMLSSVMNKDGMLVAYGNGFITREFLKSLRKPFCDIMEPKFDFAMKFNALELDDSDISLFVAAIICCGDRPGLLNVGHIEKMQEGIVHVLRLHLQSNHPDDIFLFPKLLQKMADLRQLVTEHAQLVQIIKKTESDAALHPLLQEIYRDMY
In short: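 Gain-of-signal endpoint: reporter mRNA induction relative to DMSO, detected by fluorescent RT-PCR and capillary electrophoresis. HepG2 cells transiently carried GAL4-UAS-driven reporter units plus NR-Gal4 fusion; exposure lasted 24 h.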

[2] = target: Retinoic acid receptor alpha (Homo sapiens) (UniProt P10276); assay: ATG_RARa_TRANS: Attagene TRANS-FACTORIAL HepG2 Assay for human Retinoic Acid Receptor alpha (RARa) (AID 2283005)
Sequence of Retinoic acid receptor alpha (Homo sapiens) (P10276 whole entry, looked up, the tested form may be a part): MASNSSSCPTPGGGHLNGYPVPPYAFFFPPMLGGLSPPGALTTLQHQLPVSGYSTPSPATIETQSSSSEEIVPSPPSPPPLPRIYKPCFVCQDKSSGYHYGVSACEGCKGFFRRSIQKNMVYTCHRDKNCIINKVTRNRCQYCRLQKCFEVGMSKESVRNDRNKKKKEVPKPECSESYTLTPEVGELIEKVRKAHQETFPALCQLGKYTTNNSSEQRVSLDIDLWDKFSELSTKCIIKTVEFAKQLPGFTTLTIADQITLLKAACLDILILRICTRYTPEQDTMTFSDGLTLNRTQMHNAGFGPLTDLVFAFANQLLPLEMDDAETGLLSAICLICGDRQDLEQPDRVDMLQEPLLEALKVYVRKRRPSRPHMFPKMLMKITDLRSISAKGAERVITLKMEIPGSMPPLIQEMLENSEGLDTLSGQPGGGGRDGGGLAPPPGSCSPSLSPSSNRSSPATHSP
In short: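 HepG2 cells transiently transfected with multiple reporter units expressing chimeric RARα-GAL4 fusion, with GAL4-UAS-driven reporters. After 24 h compound exposure, reporter mRNA induction quantified by RT-PCR and capillary electrophoresis with fluorescent labeling; gain-of-signal fitted relative to DMSO control.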

[3] = target: Peroxisome proliferator-activated receptor gamma (Homo sapiens) (UniProt P37231); assay: ATG_PPARg_TRANS: Attagene TRANS-FACTORIAL HepG2 Assay for human Peroxisome Proliferator-activated Receptor-gamma (PPARg) (AID 2283007)
Sequence of Peroxisome proliferator-activated receptor gamma (Homo sapiens) (P37231 whole entry, looked up, the tested form may be a part): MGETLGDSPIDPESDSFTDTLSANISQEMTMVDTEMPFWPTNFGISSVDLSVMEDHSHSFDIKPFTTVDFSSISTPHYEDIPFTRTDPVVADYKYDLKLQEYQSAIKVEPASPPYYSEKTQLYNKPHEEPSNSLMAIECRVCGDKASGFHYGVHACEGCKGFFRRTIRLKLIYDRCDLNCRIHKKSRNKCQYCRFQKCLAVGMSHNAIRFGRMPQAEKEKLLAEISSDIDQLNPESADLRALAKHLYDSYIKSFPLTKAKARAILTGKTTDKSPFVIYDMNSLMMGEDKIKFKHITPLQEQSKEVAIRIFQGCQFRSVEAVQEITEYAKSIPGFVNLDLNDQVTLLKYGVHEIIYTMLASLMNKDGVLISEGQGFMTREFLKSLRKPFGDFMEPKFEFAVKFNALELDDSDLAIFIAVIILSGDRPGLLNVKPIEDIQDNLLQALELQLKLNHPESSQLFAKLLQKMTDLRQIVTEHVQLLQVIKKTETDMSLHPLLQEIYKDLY
In short: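 After 24 h of chemical exposure, transfected HepG2 cells carrying PPARγ-Gal4 chimera reporter constructs are lysed for RNA. Reporter transcripts are measured by RT-PCR and capillary electrophoresis with fluorescent labelling, and gain of signal is fitted versus DMSO.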

[4] = target: Nuclear receptor subfamily 1 group I member 2 (Homo sapiens) (UniProt O75469); assay: ATG_PXR_TRANS: Attagene TRANS-FACTORIAL HepG2 Assay for human Pregnane X Receptor (PXR) (AID 2283008)
Sequence of Nuclear receptor subfamily 1 group I member 2 (Homo sapiens) (O75469 whole entry, looked up, the tested form may be a part): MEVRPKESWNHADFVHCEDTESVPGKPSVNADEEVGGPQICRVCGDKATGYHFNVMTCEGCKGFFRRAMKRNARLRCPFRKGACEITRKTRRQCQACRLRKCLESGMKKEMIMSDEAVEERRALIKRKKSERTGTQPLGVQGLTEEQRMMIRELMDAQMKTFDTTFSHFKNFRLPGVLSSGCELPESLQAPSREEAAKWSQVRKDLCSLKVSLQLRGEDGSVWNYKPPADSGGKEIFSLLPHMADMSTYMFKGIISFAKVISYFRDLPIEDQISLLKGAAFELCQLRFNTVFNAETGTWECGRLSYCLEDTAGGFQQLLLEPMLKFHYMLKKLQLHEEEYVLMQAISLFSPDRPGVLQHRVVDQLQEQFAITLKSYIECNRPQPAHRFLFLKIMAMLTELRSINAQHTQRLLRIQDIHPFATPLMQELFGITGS
In short: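 Read-out is fluorescence of labelled reporter cDNA fragments separated by capillary electrophoresis after RT-PCR and HpaI digestion. Source: HepG2 cells carrying PXR-GAL4/UAS reporter constructs, treated 24 h; activity fitted upward relative to DMSO.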

[5] = target: human Retinoic Acid Receptor gamma (RARg), RARG (gene 5916) (UniProt P13631); assay: ATG_RARg_TRANS: Attagene TRANS-FACTORIAL HepG2 Assay for human Retinoic Acid Receptor gamma (RARg) (AID 2283009);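 as to AC50: AC50 is for reporter induction above DMSO meaning RARg activation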
Sequence of human Retinoic Acid Receptor gamma (RARg), RARG (gene 5916) (P13631 whole entry, looked up, the tested form may be a part): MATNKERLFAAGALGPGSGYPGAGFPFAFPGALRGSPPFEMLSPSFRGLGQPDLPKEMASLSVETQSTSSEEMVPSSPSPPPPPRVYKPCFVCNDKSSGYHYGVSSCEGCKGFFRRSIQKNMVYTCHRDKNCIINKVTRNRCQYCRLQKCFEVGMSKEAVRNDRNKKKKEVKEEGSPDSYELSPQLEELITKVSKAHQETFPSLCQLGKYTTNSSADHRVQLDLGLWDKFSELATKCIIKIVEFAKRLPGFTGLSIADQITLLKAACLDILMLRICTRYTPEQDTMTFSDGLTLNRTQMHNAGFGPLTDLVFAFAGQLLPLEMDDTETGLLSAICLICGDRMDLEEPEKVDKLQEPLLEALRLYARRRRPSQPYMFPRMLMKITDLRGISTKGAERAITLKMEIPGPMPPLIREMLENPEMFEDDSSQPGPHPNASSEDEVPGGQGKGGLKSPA
In short: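 HepG2 transiently transfected with GAL4-UAS reporter units and chimeric NR-Gal4 constructs; 24 h compound exposure. Reporter mRNA quantified by RT-PCR, FAM labeling, HpaI digestion and capillary electrophoresis; gain-of-signal versus DMSO.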

[6] = target: human RAR-related Orphan Receptor beta (RORb), RORB (gene 6096) (UniProt Q92753); assay: ATG_RORb_TRANS: Attagene TRANS-FACTORIAL HepG2 Assay for human RAR-related Orphan Receptor beta (RORb) (AID 2283010)
Sequence of human RAR-related Orphan Receptor beta (RORb), RORB (gene 6096) (Q92753 whole entry, looked up, the tested form may be a part): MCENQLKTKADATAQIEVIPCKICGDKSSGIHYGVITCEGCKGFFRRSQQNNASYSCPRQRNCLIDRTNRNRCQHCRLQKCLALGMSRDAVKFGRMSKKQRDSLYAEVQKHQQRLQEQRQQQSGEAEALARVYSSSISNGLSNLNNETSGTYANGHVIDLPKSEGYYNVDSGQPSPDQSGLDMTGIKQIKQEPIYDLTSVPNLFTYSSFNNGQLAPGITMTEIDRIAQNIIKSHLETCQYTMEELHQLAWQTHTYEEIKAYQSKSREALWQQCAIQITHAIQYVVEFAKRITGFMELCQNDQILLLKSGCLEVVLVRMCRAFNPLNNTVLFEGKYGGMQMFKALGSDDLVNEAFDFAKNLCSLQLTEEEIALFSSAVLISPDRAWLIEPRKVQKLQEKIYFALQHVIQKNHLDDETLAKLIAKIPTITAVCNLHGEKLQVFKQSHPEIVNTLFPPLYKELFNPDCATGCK
In short: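 HepG2 cells transiently transfected with GAL4-UAS reporter units expressing chimeric NR-Gal4 protein; reporter mRNA measured 24 h after dosing by RT-PCR, 6-FAM labelling and capillary electrophoresis. Gain-of-signal fitted relative to DMSO baseline.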

[7] = target: Retinoic acid receptor RXR-alpha (Homo sapiens) (UniProt P19793); assay: ATG_RXRa_TRANS: Attagene TRANS-FACTORIAL HepG2 Assay for human Retinoid X Receptor alpha (RXRa) (AID 2283012)
Sequence of Retinoic acid receptor RXR-alpha (Homo sapiens) (P19793 whole entry, looked up, the tested form may be a part): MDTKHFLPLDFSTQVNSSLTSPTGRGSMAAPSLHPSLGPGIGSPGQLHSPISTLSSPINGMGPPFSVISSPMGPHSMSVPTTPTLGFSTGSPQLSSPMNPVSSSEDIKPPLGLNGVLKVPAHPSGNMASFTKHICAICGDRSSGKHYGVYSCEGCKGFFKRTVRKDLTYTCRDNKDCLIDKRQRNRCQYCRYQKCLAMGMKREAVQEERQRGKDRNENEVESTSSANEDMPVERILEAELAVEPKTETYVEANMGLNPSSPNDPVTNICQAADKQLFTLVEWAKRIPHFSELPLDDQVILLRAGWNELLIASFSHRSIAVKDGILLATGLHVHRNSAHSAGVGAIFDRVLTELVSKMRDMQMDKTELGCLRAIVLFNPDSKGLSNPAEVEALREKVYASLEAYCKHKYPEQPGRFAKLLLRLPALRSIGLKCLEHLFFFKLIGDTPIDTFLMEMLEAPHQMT
In short: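 HepG2 cells transiently transfected with GAL4-UAS reporter units and chimeric RXRa-Gal4 protein, treated 24 h. Reporter mRNA measured by RT-PCR, fluorescent labelling, HpaI digestion and capillary electrophoresis. Induction fitted against DMSO.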

[8] = target: human Retinoid X Receptor beta (RXRb), RXRB (gene 6257) (UniProt P28702); assay: ATG_RXRb_TRANS: Attagene TRANS-FACTORIAL HepG2 Assay for human Retinoid X Receptor beta (RXRb) (AID 2283013)
Sequence of human Retinoid X Receptor beta (RXRb), RXRB (gene 6257) (P28702 whole entry, looked up, the tested form may be a part): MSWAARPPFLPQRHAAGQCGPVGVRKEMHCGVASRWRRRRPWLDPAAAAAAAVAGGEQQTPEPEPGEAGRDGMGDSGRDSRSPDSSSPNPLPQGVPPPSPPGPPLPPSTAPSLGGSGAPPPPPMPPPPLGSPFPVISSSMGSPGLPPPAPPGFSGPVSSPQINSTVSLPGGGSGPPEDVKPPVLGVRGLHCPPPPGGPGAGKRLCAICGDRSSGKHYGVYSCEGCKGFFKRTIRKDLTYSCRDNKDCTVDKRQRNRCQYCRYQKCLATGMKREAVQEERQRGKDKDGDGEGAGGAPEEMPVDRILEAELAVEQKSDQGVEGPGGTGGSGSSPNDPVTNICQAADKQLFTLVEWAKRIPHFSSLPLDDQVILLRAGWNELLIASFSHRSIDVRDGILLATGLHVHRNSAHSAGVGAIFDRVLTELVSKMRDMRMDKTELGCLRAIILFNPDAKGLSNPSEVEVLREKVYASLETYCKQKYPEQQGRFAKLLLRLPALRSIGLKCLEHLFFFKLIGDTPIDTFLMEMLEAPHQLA
In short: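 HepG2 cells were transiently transfected with multiplexed GAL4-UAS reporters and a chimeric RXRb-Gal4 construct, then exposed for 24 h. Reporter mRNA was quantified by RT-PCR, FAM labeling, HpaI digestion and capillary electrophoresis; gain of signal was scored against DMSO.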

[9] = target: human Retinoic Acid Receptor beta (RARb), RARB (gene 5915) (UniProt P10826); assay: ATG_RARb_TRANS: Attagene TRANS-FACTORIAL HepG2 Assay for human Retinoic Acid Receptor beta (AID 2283004)
Sequence of human Retinoic Acid Receptor beta (RARb), RARB (gene 5915) (P10826 whole entry, looked up, the tested form may be a part): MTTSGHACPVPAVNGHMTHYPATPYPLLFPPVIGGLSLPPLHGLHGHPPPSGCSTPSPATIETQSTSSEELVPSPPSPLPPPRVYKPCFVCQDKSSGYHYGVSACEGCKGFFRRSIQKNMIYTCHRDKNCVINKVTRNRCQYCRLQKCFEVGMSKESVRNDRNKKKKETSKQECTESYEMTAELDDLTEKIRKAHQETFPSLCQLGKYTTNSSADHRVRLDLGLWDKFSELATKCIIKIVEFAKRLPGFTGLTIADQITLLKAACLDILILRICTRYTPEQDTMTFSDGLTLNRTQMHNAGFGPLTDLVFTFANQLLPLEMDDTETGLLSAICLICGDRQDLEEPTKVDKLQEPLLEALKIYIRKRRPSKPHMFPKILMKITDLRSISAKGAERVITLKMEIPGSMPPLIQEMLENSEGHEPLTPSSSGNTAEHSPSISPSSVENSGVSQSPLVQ
In short: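 Readout is reporter mRNA induction: RNA reverse-transcribed, PCR-amplified, FAM-labelled, HpaI-cut and resolved by capillary electrophoresis. Transiently transfected HepG2 cells carrying exogenous NR–Gal4 chimeras were dosed for 24 h; activity fitted upward relative to DMSO.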

[10] = target: human Thyroid Receptor alpha (THRa1), THRA (gene 7067) (UniProt P10827); assay: ATG_THRa1_TRANS: Attagene TRANS-FACTORIAL HepG2 Assay for human Thyroid Receptor alpha (THRa1) (AID 2283014)
Sequence of human Thyroid Receptor alpha (THRa1), THRA (gene 7067) (P10827 whole entry, looked up, the tested form may be a part): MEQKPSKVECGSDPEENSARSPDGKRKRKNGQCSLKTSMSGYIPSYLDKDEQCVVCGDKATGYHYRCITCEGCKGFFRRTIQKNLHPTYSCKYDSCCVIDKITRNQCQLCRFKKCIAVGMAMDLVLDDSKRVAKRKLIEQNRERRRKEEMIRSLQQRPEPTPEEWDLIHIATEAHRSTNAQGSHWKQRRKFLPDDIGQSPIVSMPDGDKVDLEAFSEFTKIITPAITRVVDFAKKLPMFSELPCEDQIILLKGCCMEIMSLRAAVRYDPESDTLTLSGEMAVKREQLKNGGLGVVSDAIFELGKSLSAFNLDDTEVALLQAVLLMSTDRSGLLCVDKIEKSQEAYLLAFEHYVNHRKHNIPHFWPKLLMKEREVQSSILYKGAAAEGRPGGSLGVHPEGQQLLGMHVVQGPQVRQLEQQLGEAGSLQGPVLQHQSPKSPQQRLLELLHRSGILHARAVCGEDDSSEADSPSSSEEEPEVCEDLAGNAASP
In short: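 Transient HepG2 transfection, NR-Gal4 chimera driving GAL4-UAS reporters; 24 h compound exposure; total RNA, oligo(dT) RT, PCR, fluorescent primer extension, capillary electrophoresis. Upward direction vs DMSO control.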

[11] = target: human RAR-related Orphan Receptor gamma (RORg), RORC (gene 6097) (UniProt P51449); assay: ATG_RORg_TRANS: Attagene TRANS-FACTORIAL HepG2 Assay for human RAR-related Orphan Receptor gamma (RORg) (AID 2283011)
In short: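 Transient MRTU transfection of HepG2 (TRANS format, exogenous NR-Gal4 chimera). 24 h dosing. Total RNA → oligo(dT) RT → PCR → 6-FAM labelling → HpaI cut → CE. Gain vs DMSO.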

[12] = target: human Peroxisome Proliferator-activated Receptor delta (PPARd), PPARD (gene 5467) (UniProt Q03181); assay: ATG_PPARd_TRANS: Attagene TRANS-FACTORIAL HepG2 Assay for human Peroxisome Proliferator-activated Receptor delta (PPARd) (AID 2283002)
In short: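 Multiplexed trans-activation format: HepG2 liver cells expressing exogenous NR-Gal4 chimeras and GAL4-UAS reporters were exposed for 24 h. Reporter mRNA was detected by RT-PCR with capillary electrophoresis fluorescence; activity fitted as gain of signal relative to DMSO.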

## CC(CCO)CC(C)(C)C (stereo unspecified)
[1]
  outcome: inactive
[2]
  outcome: inactive
[3]
  outcome: inactive
[4]
  outcome: inactive
[5]
  outcome: inactive
[6]
  outcome: inactive
[7]
  outcome: inactive
[8]
  outcome: inactive

## CCCCCCCCCCO[C@@H]1O[C@H](CO)[C@@H](O)[C@H](O)[C@H]1O
[1]
  outcome: inactive
[3]
  outcome: inactive
[4]
  outcome: inactive
[5]
  outcome: inactive
[8]
  outcome: inactive

## CCC(C)C1CCCCC1=O (stereo unspecified)
[1]
  outcome: inactive
[9]
  outcome: inactive
[2]
  outcome: inactive
[3]
  outcome: inactive
[4]
  outcome: inactive
[5]
  outcome: inactive
[6]
  outcome: inactive
[7]
  outcome: inactive
[8]
  outcome: inactive
[10]
  outcome: inactive

## CN1CCc2cccc3c2[C@H]1Cc1ccc(O)c(O)c1-3
[1]
  outcome: inactive
[9]
  outcome: inactive
[2]
  outcome: inactive
[3]
  AC50: 12 µM (active)
[4]
  outcome: inactive
[5]
  AC50: 0.775 µM (active)
[7]
  outcome: inactive
[8]
  outcome: inactive

## Cc1ccccc1S
[1]
  outcome: inactive
[3]
  AC50: 41.6 µM (active)
[4]
  outcome: inactive
[11]
  outcome: inactive
[8]
  outcome: inactive
[10]
  outcome: inactive

## CC1=CC[C@@H]2C[C@H]1C2(C)C
[1]
  outcome: inactive
[12]
  outcome: inactive
[6]
  outcome: inactive
[7]
  outcome: inactive
[10]
  outcome: inactive

## CCC(C)COC(=O)CC(C)C (stereo unspecified)
[1]
  outcome: inactive
[3]
  outcome: inactive
[4]
  outcome: inactive
[6]
  outcome: inactive
[7]
  outcome: inactive
[8]
  outcome: inactive
[10]
  outcome: inactive

## CCCCC/C=C\C=C\C(=O)OCC
[1]
  outcome: inactive
[3]
  AC50: 28.5 µM (active)
[4]
  AC50: 5.19 µM (active)
[7]
  outcome: inactive

## CCO[Si](CC)(OCC)OCC
[1]
  outcome: inactive
[9]
  outcome: inactive
[4]
  AC50: 2.84 µM (active)
[11]
  outcome: inactive

## O=C(O)C1=NN(c2ccc(S(=O)(=O)O)cc2)C(=O)C1
[1]
  outcome: inactive
[3]
  outcome: inactive

## CCCCCC#CC(=O)OC
[1]
  outcome: inactive
[3]
  AC50: 12.9 µM (active)
[4]
  outcome: inactive
[6]
  outcome: inactive
[7]
  outcome: inactive
[8]
  AC50: 100 µM (active)

## CC(=O)c1ccc2ccccc2c1
[1]
  outcome: inactive
[3]
  outcome: inactive
[4]
  outcome: inactive
[6]
  outcome: inactive
[7]
  outcome: inactive
[8]
  outcome: inactive
[10]
  outcome: inactive

## CCCCCCCCCO
[1]
  outcome: inactive
[3]
  outcome: inactive
[4]
  outcome: inactive
[7]
  outcome: inactive
[8]
  outcome: inactive

## C=C(C)C(=O)OCCC(C)OC(=O)C(=C)C (stereo unspecified)
[1]
  outcome: inactive
[3]
  AC50: 47 µM (active)
[4]
  outcome: inactive
[8]
  outcome: inactive
